Drawing on PubChem BioAssay (Tox21), this text covers Potency and outcome for ten compounds.

Each structure is given as a SMILES string. Values joined by “and” are separate entries in the source; they are usually repeats but may differ in a detail not shown here. Identical values can stand only once. Inconclusive results are not listed. Where a structure was tested more than once in an assay, its records may differ in their call. Active and inactive are the calls of the source. Unless noted, calls come from the whole dose curve; as a rule, active = well fitted curve in the direction sought with a large enough effect in the repeat runs; inconclusive = weak or mixed curves; inactive = no such curve, though single readings can be large; an effect the other way counts as inactive or inconclusive.

Assay [1] is described as follows: qHTS assay to identify aromatase inhibitors - cell viability counter screen (AID 743084;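 note: cells stimulated with testosterone during compound exposure; nearly all actives have a fitted effect of over 55% in size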; note: potency is the fitted concentration of half-maximal effect). (In general: Quantitative high-throughput screening tests each substance at several concentrations.)
Assay [2] has as its target Aryl hydrocarbon receptor (Homo sapiens) (UniProt P35869). Description: qHTS assay to identify small molecule that activate the aryl hydrocarbon receptor (AhR) signaling pathway (AID 743085).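 For activation: HG2L7.5c1 human HepG2 liver cells with stably integrated DRE-driven firefly reporter; series mostly up to about 70 µM.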 Note: nearly all actives have a fitted effect of over 15% in size. Note: potency is the fitted concentration of half-maximal effect. The gist of the method: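 Cell line HG2L7.5c1 (human hepatoma, 20× DRE-luc). Plated, 5 h 37C, compound/DMSO added, 24 h 37C. CellTiter-Fluor 30 min 37C → fluorescence; then ONE-Glo 30 min RT → luminescence.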

Assay [3] in a line: qHTS assay to identify small molecule that activate the aryl hydrocarbon receptor (AhR) signaling pathway - cell viability counter screen (AID 743086). Note: nearly all actives have a fitted effect of over 45% in size. Note: potency is the fitted concentration of half-maximal effect. The gist of the method: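 HepG2-AhR-luc (HG2L7.5c1) cells, 4000/well, were preincubated 5 h at 37C, exposed to compound in qHTS format for 24 hr at 37C, then given CellTiter-Fluor for 30 min; viability was read as fluorescence in the reporter wells.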

Assay [4] concerns the target Peroxisome proliferator-activated receptor gamma (Homo sapiens) (UniProt P37231). Description: qHTS assay to identify small molecule agonists of the peroxisome proliferator-activated receptor gamma (PPARg) signaling pathway (AID 743094; active = well fitted activation curve with a large enough effect in the signal ratio in the repeat runs, not every such curve was filed as active; the % refers to the signal ratio). The gist of the method: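 Agonism was assessed in a beta-lactamase reporter system, HEK293H cells with a stably integrated UAS-bla construct under PPARg control; the 17 h treatment at 37C preceded a 1 h room-temperature FRET substrate read.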

Assay [5] shares this target. As to the kind of experiment: qHTS assay to identify small molecule antagonists of the peroxisome proliferator-activated receptor gamma (PPARg) signaling pathway (AID 743191; calls by dose curve; note: series mostly up to about 63 µM; nearly all actives have a fitted effect of over 30% in size). The gist of the method: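 GeneBLAzer PPARg UAS-bla HEK293H cells carrying a UAS-driven beta-lactamase reporter were plated at 3000 cells/well, preincubated 5 h at 37C, then given compound for 17 h at 37C; LiveBLAzer B/G FRET substrate was read after 1 h at room temperature.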

Assay [6] in a line: qHTS assay to identify small molecule antagonists of the peroxisome proliferator-activated receptor gamma (PPARg) signaling pathway - cell viability counter screen (AID 743194). Note: nearly all actives have a fitted effect of over 55% in size. The gist of the method:
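PPARg-UAS-bla HEK293H cells were plated, rested 5 h at 37 C, then treated with compounds plus rosiglitazone (50 nM final) for 17 h at 37 C; viability was then read by CellTiter-Glo luminescence after 30 min at room temperature.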

Assay [7] can be described thus: qHTS assay for small molecule agonists of the antioxidant response element (ARE) signaling pathway (AID 743202; active = well fitted activation curve with a large enough effect in the signal ratio in the repeat runs, not every such curve was filed as active; the % refers to the signal ratio; note: potency is the fitted concentration of half-maximal effect). The gist of the method:
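Following a 16 h, 37 C exposure of reporter HepG2 cells (ARE-driven beta-lactamase, 2,000 cells/well) to compounds, FRET substrate was applied for 2 h at room temperature and fluorescence intensity recorded.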

A short description of assay [8]: qHTS assay for small molecule agonists of the antioxidant response element (ARE) signaling pathway - cell viability counter screen (AID 743203; calls by dose curve; note: nearly all actives have a fitted effect of over 55% in size). The gist of the method: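 ATP content via CellTiter-Glo luminescence served as the viability measure. Cells: ARE-bla HepG2, 2,000 per well. Exposure: 16 hrs, 37C/5% CO2.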
Assay [9] in a line: qHTS assay for small molecule activators of the heat shock response signaling pathway (AID 743210; active = well fitted activation curve with a large enough effect in the signal ratio in the repeat runs, with a control signal flat, not every such curve was filed as active; the % refers to the signal ratio; note: series mostly up to about 63 µM). The gist of the method:
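Heat shock element–beta-lactamase HeLa reporter cells; qHTS with compounds for 5 h at 37 C; detection by FRET substrate fluorescence after 2.5 h at RT.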

Assay [10] in a line: qHTS assay to identify small molecule agonists of the peroxisome proliferator-activated receptor delta (PPARd) signaling pathway - cell viability counter screen (AID 743211). Note: nearly all actives have a fitted effect of over 55% in size. The gist of the method: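 HEK293H PPARd-bla, 3000 cells/well; 5 h preincubation 37C/5% CO2; cpd in DMSO, 17 h 37C; B/G FRET substrate 2 h RT; CellTiter-Glo 30 min RT, luminescence.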
The nature of assay [11]: qHTS assay to identify small molecule agonists of the farnesoid-X-receptor (FXR) signaling pathway - cell viability counter screen (AID 743218). Note: nearly all actives have a fitted effect of over 45% in size. The gist of the method:
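Quantitative HTS counter screen measuring ATP-based viability via CellTiter-Glo luminescence in HEK 293T cells carrying a UAS-driven beta-lactamase reporter, after 16 h compound exposure at 37 C.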

Assay [12] can be described thus: qHTS assay to identify small molecule antagonists of the farnesoid-X-receptor (FXR) signaling pathway - cell viability counter screen (AID 743221; active = well fitted cell-killing curve with a large enough effect in the repeat runs, not every such curve was filed as active; note: nearly all actives have a fitted effect of over 50% in size). The gist of the method: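 Luminescence from CellTiter-Glo measures cytotoxicity in GeneBLAzer FXR-UAS-bla HEK 293T cells. Cells were exposed to compounds with 50 uM chenodeoxycholic acid (final) for 16 h at 37 C, in wells also used for the reporter readout.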

A short description of assay [13]: qHTS assay for small molecule activators of the heat shock response signaling pathway - cell viability counter screen (AID 743209). Note: nearly all actives have a fitted effect of over 50% in size. The gist of the method:
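Compounds dissolved in DMSO were added to overnight-plated HSE-bla HeLa cells and left 5 h at 37 C. Cell viability was quantified by luminescence using CellTiter-Glo.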

Assay [14] deals with Peroxisome proliferator-activated receptor delta (Homo sapiens) (UniProt Q03181). As to the kind of experiment: qHTS assay to identify small molecule agonists of the peroxisome proliferator-activated receptor delta (PPARd) signaling pathway (AID 743212; calls by dose curve). The gist of the method:
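Beta-lactamase reporter read by fluorescence (LiveBLAzer B/G FRET, 2 h, room temperature). Test agents, in DMSO, incubated at 37 C with PPARd-bla HEK293H cells.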

Assay [15] has the same target. As to the kind of experiment: qHTS assay to identify small molecule antagonists of the peroxisome proliferator-activated receptor delta (PPARd) signaling pathway (AID 743215; active = well fitted inhibition curve with a large enough effect in the signal ratio in the repeat runs, not every such curve was filed as active; the % refers to the signal ratio;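 note: cells stimulated with agonist L165041 at 300 nM final during compound exposure; series mostly up to about 62 µM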). The gist of the method:
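Here, a reporter line (HEK293H, beta-lactamase under a UAS) measures PPARd signaling. Compounds are tested against agonist L165041 at 300 nM final concentration over 17 h at 37 C, with fluorescence read after substrate.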

The target in assay [16] is Vitamin D3 receptor (Homo sapiens) (UniProt P11473). As to the kind of experiment: qHTS assay to identify small molecule antagonists of the vitamin D receptor (VDR) signaling pathway (AID 743223; active = well fitted inhibition curve with a large enough effect in the signal ratio in the repeat runs, not every such curve was filed as active; the % refers to the signal ratio). The gist of the method: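 Antagonist mode uses 1alpha,25-dihydroxyvitamin D3 at 3 nM final as stimulus. VDR-bla cells receive compounds in DMSO, incubate 16 h at 37C, then a beta-lactamase FRET substrate for 2 h at room temperature before fluorescence measurement.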
Sequence of Vitamin D3 receptor (Homo sapiens) (P11473 whole entry, looked up): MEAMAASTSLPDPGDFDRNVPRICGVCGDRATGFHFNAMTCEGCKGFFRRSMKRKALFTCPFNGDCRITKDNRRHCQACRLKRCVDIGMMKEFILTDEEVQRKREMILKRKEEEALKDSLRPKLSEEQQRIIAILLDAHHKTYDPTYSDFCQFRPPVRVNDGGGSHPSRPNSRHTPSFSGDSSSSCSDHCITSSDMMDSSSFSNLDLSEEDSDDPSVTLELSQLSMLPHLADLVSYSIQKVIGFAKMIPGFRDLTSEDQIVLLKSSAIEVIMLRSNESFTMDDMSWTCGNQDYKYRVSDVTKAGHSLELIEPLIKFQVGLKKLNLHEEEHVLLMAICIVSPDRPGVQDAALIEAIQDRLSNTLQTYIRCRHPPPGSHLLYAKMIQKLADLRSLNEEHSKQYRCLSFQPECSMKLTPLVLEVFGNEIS

Assay [17] in a line: qHTS assay to identify small molecule antagonists of the peroxisome proliferator-activated receptor delta (PPARd) signaling pathway - cell viability counter screen (AID 743213). Note: nearly all actives have a fitted effect of over 50% in size. The gist of the method: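 CellTiter-Glo was added to PPARd-bla HEK293H wells following 17 h compound treatment in the presence of 300 nM L165041. Luminescence was recorded after 30 min at room temperature.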

Assay [18] addresses Bile acid receptor (Homo sapiens) (UniProt Q96RI1). As to the kind of experiment: qHTS assay to identify small molecule antagonists of the farnesoid-X-receptor (FXR) signaling pathway (AID 743217; active = well fitted inhibition curve with a large enough effect in the signal ratio in the repeat runs, not every such curve was filed as active; the % refers to the signal ratio). The gist of the method:
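Test compounds are pin-transferred onto FXR-bla HEK 293T cells, then chenodeoxycholic acid is added at 50 uM final. After 16 h at 37 °C, LiveBLAzer B/G substrate is applied for 2 h at room temperature and fluorescence read.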

Assay [19] has the same target. Description: qHTS assay to identify small molecule agonists of the farnesoid-X-receptor (FXR) signaling pathway (AID 743220; active = well fitted activation curve with a large enough effect in the signal ratio in the repeat runs, not every such curve was filed as active; the % refers to the signal ratio). The gist of the method:
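FXR-UAS-bla HEK 293T cells carrying a UAS-driven beta-lactamase reporter were plated for 5 h at 37C/5% CO2, then exposed to DMSO-dissolved Tox21 10K compounds for 16 h at 37C. A LiveBLAzer B/G FRET substrate was loaded for 2 h at room temperature before fluorescence reading.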

The target in assay [20] is Vitamin D3 receptor (Homo sapiens) (UniProt P11473). As to the kind of experiment: qHTS assay to identify small molecule agonists of the vitamin D receptor (VDR) signaling pathway (AID 743222; calls by dose curve). The gist of the method: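 Tox21 cell reporter format: VDR-bla line, 16 h compound exposure in 5% CO2 at 37C, then fluorescence intensity after 2 h with LiveBLAzer B/G FRET substrate.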

Sequence of Aryl hydrocarbon receptor (Homo sapiens) (P35869 whole entry, looked up): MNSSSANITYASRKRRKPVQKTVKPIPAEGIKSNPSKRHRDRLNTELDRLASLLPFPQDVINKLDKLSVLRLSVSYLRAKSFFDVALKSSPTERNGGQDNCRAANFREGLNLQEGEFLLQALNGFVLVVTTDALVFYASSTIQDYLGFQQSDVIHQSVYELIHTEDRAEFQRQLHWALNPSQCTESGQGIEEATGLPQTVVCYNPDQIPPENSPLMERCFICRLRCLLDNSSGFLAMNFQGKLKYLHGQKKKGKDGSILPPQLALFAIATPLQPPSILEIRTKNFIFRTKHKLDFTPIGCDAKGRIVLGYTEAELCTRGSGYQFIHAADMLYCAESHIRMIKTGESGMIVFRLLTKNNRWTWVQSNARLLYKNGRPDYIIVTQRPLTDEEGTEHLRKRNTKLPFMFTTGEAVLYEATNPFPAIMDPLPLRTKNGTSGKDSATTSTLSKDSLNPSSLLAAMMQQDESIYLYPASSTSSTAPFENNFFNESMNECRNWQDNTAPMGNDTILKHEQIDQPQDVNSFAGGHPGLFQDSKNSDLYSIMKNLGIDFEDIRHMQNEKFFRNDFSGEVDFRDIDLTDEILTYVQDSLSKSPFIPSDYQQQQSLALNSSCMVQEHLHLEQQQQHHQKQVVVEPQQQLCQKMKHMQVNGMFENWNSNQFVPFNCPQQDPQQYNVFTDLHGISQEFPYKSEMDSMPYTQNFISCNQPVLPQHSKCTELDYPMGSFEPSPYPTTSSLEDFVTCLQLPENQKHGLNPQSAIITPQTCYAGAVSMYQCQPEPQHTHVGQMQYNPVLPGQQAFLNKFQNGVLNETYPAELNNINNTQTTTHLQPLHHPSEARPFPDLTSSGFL
Sequence of Bile acid receptor (Homo sapiens) (Q96RI1 whole entry, looked up): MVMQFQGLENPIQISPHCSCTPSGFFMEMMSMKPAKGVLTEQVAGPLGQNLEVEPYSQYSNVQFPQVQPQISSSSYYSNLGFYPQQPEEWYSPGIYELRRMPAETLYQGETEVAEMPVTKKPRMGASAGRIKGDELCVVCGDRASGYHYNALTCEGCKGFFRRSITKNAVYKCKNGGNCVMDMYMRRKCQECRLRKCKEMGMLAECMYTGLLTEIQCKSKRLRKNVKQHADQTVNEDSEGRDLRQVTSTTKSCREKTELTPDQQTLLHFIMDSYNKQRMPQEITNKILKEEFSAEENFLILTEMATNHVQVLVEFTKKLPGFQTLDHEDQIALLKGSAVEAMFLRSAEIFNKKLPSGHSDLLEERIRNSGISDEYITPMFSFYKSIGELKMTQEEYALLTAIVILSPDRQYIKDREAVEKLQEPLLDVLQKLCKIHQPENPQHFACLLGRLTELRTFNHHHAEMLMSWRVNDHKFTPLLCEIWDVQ
Sequence of Peroxisome proliferator-activated receptor delta (Homo sapiens) (Q03181 whole entry, looked up): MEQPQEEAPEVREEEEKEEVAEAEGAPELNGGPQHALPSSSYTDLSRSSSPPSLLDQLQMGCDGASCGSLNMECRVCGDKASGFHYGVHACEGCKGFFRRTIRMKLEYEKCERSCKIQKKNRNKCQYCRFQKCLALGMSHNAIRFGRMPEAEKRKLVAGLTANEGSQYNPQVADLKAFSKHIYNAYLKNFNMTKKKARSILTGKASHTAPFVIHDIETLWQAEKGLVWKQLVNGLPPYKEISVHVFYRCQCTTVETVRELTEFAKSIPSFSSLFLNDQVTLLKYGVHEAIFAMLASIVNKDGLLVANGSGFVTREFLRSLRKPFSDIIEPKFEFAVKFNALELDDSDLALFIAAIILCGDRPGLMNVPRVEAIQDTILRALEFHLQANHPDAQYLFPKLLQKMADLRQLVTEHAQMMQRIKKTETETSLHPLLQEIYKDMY
Sequence of Peroxisome proliferator-activated receptor gamma (Homo sapiens) (P37231 whole entry, looked up): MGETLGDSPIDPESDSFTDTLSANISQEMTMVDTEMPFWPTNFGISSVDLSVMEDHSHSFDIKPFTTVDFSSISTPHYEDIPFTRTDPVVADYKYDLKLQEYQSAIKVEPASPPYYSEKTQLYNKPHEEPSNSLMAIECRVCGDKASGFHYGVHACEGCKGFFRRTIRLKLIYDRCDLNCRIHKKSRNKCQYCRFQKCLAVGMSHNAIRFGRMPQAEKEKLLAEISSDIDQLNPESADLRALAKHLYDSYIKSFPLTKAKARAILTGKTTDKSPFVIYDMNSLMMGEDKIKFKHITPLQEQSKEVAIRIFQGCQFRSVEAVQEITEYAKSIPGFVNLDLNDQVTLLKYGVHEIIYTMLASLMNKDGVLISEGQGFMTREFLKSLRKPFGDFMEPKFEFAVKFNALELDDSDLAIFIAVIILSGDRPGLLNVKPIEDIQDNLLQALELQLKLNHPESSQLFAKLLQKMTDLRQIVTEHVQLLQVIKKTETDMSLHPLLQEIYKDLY

`NC(N)=NC(=O)c1nc(Cl)c(N)nc1N`: the Potency result in [1], in [2] and in assay [3] was “inactive” throughout. Also, the call in assay [4], in assay [5], in [6], in assay [8], in assay [9] and in [10] was inactive. Besides, the compound was classed as inactive in [11] and in [12]. Besides, the Potency entry in [7] was “inactive and 25.3 µM (active)”.
On to `Nc1ccn([C@H]2CC[C@@H](CO)O2)c(=O)n1`, for which the Potency result in assay [1], in assay [3] and in assay [7] was “inactive” throughout. Further, the result in assay [4], in assay [5], in [6], in assay [8], in assay [13] and in assay [9] was inactive. Also, the call in assay [10], in assay [14], in assay [15], in [11] and in assay [12] was inactive.
For `CCCCC(CC)COC(=O)/C=C/c1ccc(OC)cc1` (centres undefined), the Potency entry in [1], in [2], in assay [3] and in [7] was “inactive” each time. The call in assay [4], in assay [5], in assay [6], in [8], in assay [9] and in assay [10] was inactive. Besides, the call in assay [14], in assay [15], in [11], in assay [12] and in assay [16] was inactive.
As to `O=C(O)c1cc(N=Nc2ccc(S(=O)(=O)Nc3ccccn3)cc2)ccc1O`, the Potency in [1] was 34.5 µM (active) and 30.6 µM (active); in [3], “inactive and 27.4 µM (active) and 30.6 µM (active)”. In addition, the Potency entry in assay [2] and in assay [7] was “inactive” throughout. For the same compound, the call in assay [4], in [5], in assay [6], in assay [8], in assay [9] and in [10] was inactive. Also, the result in assay [14], in assay [15], in assay [11], in assay [12] and in [16] was inactive.
Turning to `NNC(=O)c1ccncc1`, the Potency result in [1], in [3] and in assay [7] was “inactive” in each case. Moreover, the Potency in assay [2] was 13.3 µM (active). For the same compound, the compound was called inactive in assay [4], in assay [5], in [6], in assay [8], in assay [9] and in assay [10]. The compound was called inactive in [14], in assay [15], in assay [11] and in assay [12].
For `CC(O)C(=O)O` (centres undefined), the Potency entry in assay [1], in assay [2], in assay [3], in assay [7] and in assay [18] was “inactive” throughout. Moreover, the compound was called inactive in [6], in assay [8], in assay [13], in assay [9], in assay [10] and in assay [14]. The outcome in [17], in [15], in assay [11], in assay [19] and in assay [12] was inactive.
In the case of `O=C(O)c1cccc([N+](=O)[O-])c1`, the Potency result in assay [1], in assay [2], in assay [3] and in assay [7] was “inactive” throughout. Moreover, the result in [6], in assay [8], in assay [9], in assay [10], in [17] and in assay [11] was inactive. In assay [12], the result was inactive.
Consider `CC(C)(Oc1ccc(C2CC2(Cl)Cl)cc1)C(=O)O` (centres undefined), for which the Potency entry in [1], in [2], in [3] and in assay [7] was “inactive” throughout. The result in assay [5], in assay [6], in [8], in assay [13], in [9] and in assay [10] was inactive. Further, the call in assay [14], in assay [15], in [11], in [12], in assay [20] and in [16] was inactive.
As to `Cn1cc[nH]c1=S`, the Potency result in assay [1], in assay [3] and in assay [7] was “inactive” in each case. Besides, the result in assay [4], in [5], in assay [6], in assay [8], in [13] and in assay [9] was inactive. The compound was classed as inactive in assay [10], in assay [14], in assay [15], in [11] and in [12].
For the compound `O=NO`, the Potency entry in [1], in [2], in assay [3] and in assay [7] was “inactive” in each case. Also, the compound was classed as inactive in assay [6], in assay [8], in assay [13], in assay [9], in [10] and in assay [17]. The call in [11] and in assay [12] was inactive.
